Common to all, as to test: glycan array binding signal (z-score within array); higher = stronger binding
Common to all, as to conditions: glycan notation: IUPAC condensed, linker removed

Experiment [1] has as its target Fuc(a1-2)Gal(b1-4)GlcNAc(b1-2)Man(a1-3)[Fuc(a1-2)Gal(b1-4)GlcNAc(b1-2)Man(a1-6)]Man(b1-4)GlcNAc(b1-4)GlcNAc. An outline of the steps:
(§1)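 Glycan array data came from 3228 arrays in the Consortium for Functional Glycomics database, and only arrays with an available protein sequence were kept. Glycan names were put into IUPAC-condensed notation, and columns mapping to the same glycan were averaged. The binding signal is a within-array Z-score, averaged across arrays of one protein sequence run at different concentrations or buffers and across linkers. A negative Z-score can be read as non-binding.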

The target in experiment [2] is Fuc(a1-2)Gal(b1-4)GlcNAc(b1-6)GalNAc. An outline of the steps: as §1
For the next experiment, the target named is Fuc(a1-2)Gal6S(b1-4)Glc. An outline of the steps: as §1
Experiment [3] deals with Fuc(a1-2)Gal6S(b1-4)Glc6S. In short, it runs like this:
as §1

For experiment [4], the target named is Fuc(a1-2)[Gal(a1-3)]Gal(b1-4)GlcNAc(b1-2)Man(a1-3)[Fuc(a1-2)[Gal(a1-3)]Gal(b1-4)GlcNAc(b1-2)Man(a1-6)]Man(b1-4)GlcNAc(b1-4)GlcNAc. In short, it runs like this: as §1
Experiment [5] concerns the target Fuc(a1-2)[Gal(a1-3)]Gal(b1-4)GlcNAc(b1-3)[Fuc(a1-2)[Gal(a1-3)]Gal(b1-4)GlcNAc(b1-6)]GalNAc. An outline of the steps:
as §1

The target of experiment [6] is Fuc(a1-2)[Gal(a1-3)]Gal(b1-4)GlcNAc(b1-6)GalNAc. An outline of the steps:
as §1

Experiment [7] has as its target Fuc(a1-2)[Gal(a1-4)]Gal(b1-4)GlcNAc. In short, it runs like this: as §1
Experiment [8] concerns the target Fuc(a1-2)[GalNAc(a1-3)]Gal. In short, it runs like this:
as §1

Experiment [9] addresses Fuc(a1-2)[GalNAc(a1-3)]Gal(b1-4)Glc. In short, it runs like this: as §1
Experiment [10] deals with Fuc(a1-3)[Gal3S(b1-4)]GlcNAc. An outline of the steps: as §1
The target of experiment [11] is Fuc(a1-3)[GalNAc(b1-4)]GlcNAc. In short, it runs like this: as §1
Another experiment has as its target Gal(a1-3)Gal(b1-4)Glc. In short, it runs like this:
as §1

For another experiment, the target named is Gal(a1-3)GalNAc. An outline of the steps:
as §1

Experiment [12] deals with Gal(a1-4)Gal(b1-4)GlcNAc(b1-3)Gal(b1-4)Glc. In short, it runs like this: as §1
The target in another experiment is Gal(b1-3)Gal. An outline of the steps: as §1
Experiment [13] addresses Gal(b1-3)[Fuc(a1-4)]GlcNAc(b1-6)GalNAc. In short, it runs like this:
as §1

Experiment [14] deals with Gal(b1-4)GlcNAc(b1-2)Man(a1-3)[Gal(b1-4)GlcNAc(b1-2)Man(a1-6)][Gal(b1-4)GlcNAc(b1-4)]Man(b1-4)GlcNAc(b1-4)[Fuc(a1-6)]GlcNAc. In short, it runs like this:
as §1

Experiment [15] addresses Gal(b1-4)GlcNAc(b1-2)[Gal(b1-4)GlcNAc(b1-4)]Man(a1-3)[Gal(b1-4)GlcNAc(b1-2)Man(a1-6)]Man(b1-4)GlcNAc(b1-4)GlcNAc. In short, it runs like this: as §1
Experiment [16] addresses Gal(b1-4)GlcNAc(b1-3)Gal(b1-4)GlcNAc(b1-2)Man(a1-3)[Gal(b1-4)GlcNAc(b1-3)Gal(b1-4)GlcNAc(b1-2)Man(a1-6)]Man(b1-4)GlcNAc(b1-4)[Fuc(a1-6)]GlcNAc. In short, it runs like this:
as §1

For the next experiment, the target named is Gal(b1-4)GlcNAc6P. In short, it runs like this:
as §1

The next experiment has as its target Gal6S(b1-4)Glc. An outline of the steps: as §1
The target in a further experiment is GalNAc(b1-4)GlcNAc6S. An outline of the steps:
as §1

For the next experiment, the target named is GlcA(b1-6)Gal. An outline of the steps:
as §1

This is one part of a sample in which the strongest signals are shown more often than they occur.

Data on 1 molecule can be found in the supplement of paper PMC8728848.

B1: Thrombomodulin Lectin (Mus musculus) (protein)
chain: LSALAKLQPTGSQCVEHECFALFQGPATFLDASQACQRLQGHLMTVRSSVAADVISLLLSQSSMDLGPWIGLQLPQGCDDPVHLGPLRGFQWVTGDNHTSYSRWARPNDQTAPLCGPLCVTVSTATEAAPGEPAWEEKPCETETQGFLCEFYFTASCRVDPIPVREDTKEEEGAGEPPVSPTPGSPTGPPSARPVLDEPRVPITQNPCPPLKECPPCAAPDLEGGPSVFIFPPKIKDVLMISLSPMVTCVVVDVSEDDPDVQISWFVNNVEVHTAQTQTHREDYNSTLRVVSALPIQHQDWMSGKAFACAVNNRALPSPIEKTISKPRGPVRAPQVYVLPPPAEEMTKKEFSLTCMITGFLPAEIAVDWTSNGRTEQNYKNTATVLDSDGSYFMYSKLRVQKSTWERGSLFACSVVHEGLHNHLTTKTISRSLGK
For the molecule B1, the “glycan array binding signal (z-score)” value was determined as 0.621 in experiment [1]; 2.73 in [2]; 2.72 in the experiment with Fuc(a1-2)Gal6S(b1-4)Glc; 0.784 in experiment [3]; 2.81 in experiment [4]; 2.22 in [5]. For the same molecule, the “glycan array binding signal (z-score)” value in experiment [6] was 0.082; in experiment [7] it was 0.651; in experiment [8], 0.693; in [9] it was -0.508; in experiment [10], -0.275; in experiment [11], 0.174. Besides, the “glycan array binding signal (z-score)” value is 0.642 with Gal(a1-3)Gal(b1-4)Glc; -0.598 in the experiment with Gal(a1-3)GalNAc; 0.021 in [12]; 2.2 in the experiment with Gal(b1-3)Gal; -0.03 in [13]; 0.267 in experiment [14]. The “glycan array binding signal (z-score)” value in experiment [15] is 2.75; in experiment [16], 1.18; with Gal(b1-4)GlcNAc6P it was 2.7; with Gal6S(b1-4)Glc it was -1.09; in the experiment with GalNAc(b1-4)GlcNAc6S, 0.18; with GlcA(b1-6)Gal, 1.32.
